Compounds without any hit were thinned out: in the full panel of roughly 83,000, 20% have a hit.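 Cell lines were cultured in 96-well plates, exposed to a single compound concentration, and assessed for percent growth 48 hours later.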 Active and inactive are the calls of the source. Rule for the calls: active = growth percent below 10; inactive = the rest.
Key:
Assay in all cases: NCI-60 one-dose screen, 48 h (100 = growth as untreated, 0 = no growth, -100 = all killed)
Conditions in all cases: 10 µM unless noted
EKVX NSCLC = tested on: EKVX NSCLC
SN12C renal = tested on: SN12C renal
TK-10 renal = tested on: TK-10 renal
ACHN renal = tested on: ACHN renal
CAKI-1 renal = tested on: CAKI-1 renal
CCRF-CEM leukemia = tested on: CCRF-CEM leukemia
MOLT-4 leukemia = tested on: MOLT-4 leukemia
UO-31 renal = tested on: UO-31 renal
A498 renal = tested on: A498 renal

Measured: growth

CNC=O
inactive: EKVX NSCLC 156% | SN12C renal 99.8% | TK-10 renal 101% | ACHN renal 110% | CAKI-1 renal 99.6% | CCRF-CEM leukemia 103% | MOLT-4 leukemia 106%

OC(COc1cccc2ccccc12)CN1CCN(c2ccccc2)CC1 (stereo not drawn)
inactive: EKVX NSCLC 103% | SN12C renal 98.7% | UO-31 renal 82.2% | TK-10 renal 104% | ACHN renal 104% | CAKI-1 renal 47% | A498 renal 95.5% | MOLT-4 leukemia 107%

CN(C)c1ccc(C#Cc2c(F)cccc2Cl)cc1
inactive: EKVX NSCLC 63.5% | SN12C renal 82.2% | UO-31 renal 41.2% | ACHN renal 83.5% | CAKI-1 renal 82.4% | A498 renal 42.6% | CCRF-CEM leukemia 88.6% | MOLT-4 leukemia 89.4%

O=C(CC1Sc2ccccc2NC1=O)NNc1ccc(F)cc1 (stereo not drawn)
inactive: EKVX NSCLC 75.9% | SN12C renal 89.5% | ACHN renal 56.4% | CAKI-1 renal 69% | A498 renal 91.7% | MOLT-4 leukemia 45.8%
active: CCRF-CEM leukemia 7.39%

CN1C[C@@H](c2ccc(Cl)cc2)[C@]2(NC(=S)N(c3ccccc3)C2=O)[C@@]12C(=O)NC1C=CC(Br)=C[C@H]12 (stereo partly drawn)
inactive: EKVX NSCLC 71.1% | SN12C renal 46.1% | UO-31 renal 40.4% | TK-10 renal 87.2% | CCRF-CEM leukemia 30.5% | MOLT-4 leukemia 21.4%

CCN(CC)CC(=O)Nc1cccc(C(=O)OC(C)C)c1
inactive: EKVX NSCLC 96.4% | SN12C renal 107% | UO-31 renal 89.7% | TK-10 renal 87.5% | CCRF-CEM leukemia 86.6% | MOLT-4 leukemia 96.2%

N#C/C=C(\c1ccc([N+](=O)[O-])cc1)n1nnc2cc(Cl)c(Cl)cc21
active: SN12C renal -20.1% | UO-31 renal -70.9% | TK-10 renal -16.2% | ACHN renal -85% | CCRF-CEM leukemia 9.49%
inactive: EKVX NSCLC 38.6% | CAKI-1 renal 40.9% | MOLT-4 leukemia 22.4%

Clc1ccc(/C=N\N=c2\scc(-c3ccc(Cl)cc3)n2/N=C/c2ccc(Cl)cc2)cc1
inactive: EKVX NSCLC 109% | SN12C renal 102% | UO-31 renal 95.7% | TK-10 renal 92.5% | ACHN renal 106% | CAKI-1 renal 107% | CCRF-CEM leukemia 97% | MOLT-4 leukemia 91.7%

CC(C)(C)OC(=O)N1Cc2cc3ccccc3nc2C1CO (stereo not drawn)
inactive: EKVX NSCLC 92.9% | SN12C renal 98.9% | UO-31 renal 87% | ACHN renal 111% | CAKI-1 renal 53.2% | A498 renal 97.1% | MOLT-4 leukemia 128%

N#Cc1c(NC(=O)c2ccc(Br)cc2)sc2c1CCCC2
inactive: EKVX NSCLC 37% | SN12C renal 45.7% | UO-31 renal 63% | TK-10 renal 72.7% | ACHN renal 47.6% | CAKI-1 renal 54.3% | CCRF-CEM leukemia 20.4% | MOLT-4 leukemia 32.5%

CN(C)CN1CCN(c2ccc3nc(-c4ccc5nc(-c6ccc(C(F)(F)F)cc6)[nH]c5c4)[nH]c3c2)CC1
inactive: EKVX NSCLC 79% | SN12C renal 64.4% | UO-31 renal 131% | TK-10 renal 130% | ACHN renal 79.3% | CAKI-1 renal 73.6% | CCRF-CEM leukemia 38.6% | MOLT-4 leukemia 44.2%

CC(=[N-])N1CCC[C@@H](Nc2c3ccccc3nc3ccccc23)C1.[Cl][Pt].[NH-]CCC[NH-]
inactive: EKVX NSCLC 52.3% | UO-31 renal 27.4% | CAKI-1 renal 15.5% | CCRF-CEM leukemia 35.4% | MOLT-4 leukemia 14.6%
active: SN12C renal 5.71% | TK-10 renal 1.35% | ACHN renal -22.2%

CCC(=O)OC1=C(C)SC2=NC(c3ccc(Cl)c(Cl)c3)=CC(c3cc(OC)c(OC)c(OC)c3)N21 (stereo not drawn)
inactive: SN12C renal 95.3% | UO-31 renal 82.1% | TK-10 renal 133% | ACHN renal 102% | CAKI-1 renal 87.8% | CCRF-CEM leukemia 90.7% | MOLT-4 leukemia 99.3%

CCCCOC(=O)c1ccc(NC(=O)C(C)N2CCOCC2)cc1 (stereo not drawn)
inactive: EKVX NSCLC 109% | SN12C renal 104% | UO-31 renal 88.3% | TK-10 renal 97.2% | A498 renal 99.5% | CCRF-CEM leukemia 72.4% | MOLT-4 leukemia 94.9%

Cc1cnc(Nc2ccc(N3CCN(C)CC3)cc2)nc1Nc1ccc(Cl)c(NS(=O)(=O)C(C)(C)C)c1
active: TK-10 renal 0.435% | ACHN renal -4.72% | MOLT-4 leukemia 10%
inactive: EKVX NSCLC 32.5% | SN12C renal 34% | CAKI-1 renal 25% | CCRF-CEM leukemia 34.2%

CCOC(=O)c1nnn(C(Cc2ccccc2Cl)C(=O)OCC)c1C (stereo not drawn)
inactive: EKVX NSCLC 106% | SN12C renal 104% | UO-31 renal 89.7% | TK-10 renal 96.6% | ACHN renal 104% | CAKI-1 renal 90.8% | A498 renal 103% | CCRF-CEM leukemia 88.5% | MOLT-4 leukemia 94.6%

CC(C)(C)N1CC(OC(N)=O)C1
inactive: EKVX NSCLC 90.2% | SN12C renal 100% | UO-31 renal 85.5% | TK-10 renal 94.8% | ACHN renal 106% | CAKI-1 renal 41% | A498 renal 105% | MOLT-4 leukemia 133%

O=C1NC(=S)S/C1=C\N1N=C(c2ccc(Cl)cc2)CC1c1ccc(F)cc1 (stereo not drawn)
inactive: EKVX NSCLC 76% | SN12C renal 96.5% | UO-31 renal 60.1% | TK-10 renal 101% | ACHN renal 87.2% | CAKI-1 renal 85.4% | CCRF-CEM leukemia 65.5% | MOLT-4 leukemia 45.1%

CCn1c(Sc2nnc(NC(=O)CSC(=S)N3CCCCC3)s2)nc2c1c(=O)n(C)c(=O)n2C
inactive: EKVX NSCLC 88.5% | SN12C renal 96.6% | UO-31 renal 79.8% | TK-10 renal 95.8% | ACHN renal 77.5% | CAKI-1 renal 47.7% | CCRF-CEM leukemia 84.7% | MOLT-4 leukemia 97.6%

N#Cc1c(NC(=O)c2ccccc2I)sc2c1CCCC2
inactive: EKVX NSCLC 48.5% | SN12C renal 53.5% | TK-10 renal 106% | ACHN renal 50.9% | CAKI-1 renal 45% | CCRF-CEM leukemia 23.7% | MOLT-4 leukemia 34.9%

CCCNCC(=O)Nc1ccc(C(=O)OC(C)(C)CC)cc1
inactive: EKVX NSCLC 98.1% | SN12C renal 105% | UO-31 renal 86.3% | TK-10 renal 93% | A498 renal 108% | CCRF-CEM leukemia 104% | MOLT-4 leukemia 89.7%

O=C(NCCOCCOCCOCCNC(=O)c1cc2c(o1)C(=O)c1ccccc1C2=O)NC12CC3CC(CC(C3)C1)C2
inactive: CCRF-CEM leukemia 18.8%
active: EKVX NSCLC -4.03% | SN12C renal -68.2% | UO-31 renal -59% | ACHN renal 0.47% | CAKI-1 renal -5.41%

NC(=O)CC1(O)C=C(Br)C(=O)C(Br)=C1
inactive: EKVX NSCLC 91.4% | SN12C renal 117% | TK-10 renal 17.1%
active: UO-31 renal -53.6% | ACHN renal -59.4% | CAKI-1 renal -10.2% | MOLT-4 leukemia -53%

CCNCCNc1cc(-c2ccc(C(=O)OC)cc2)c(C#N)c2nc3ccccc3n12
active: CCRF-CEM leukemia -3.88%
inactive: EKVX NSCLC 84.8% | SN12C renal 67.4% | TK-10 renal 87.3% | ACHN renal 36.4% | CAKI-1 renal 58.2% | A498 renal 81.9% | MOLT-4 leukemia 28.3%

Cc1ccccc1NC(=O)CN(C)C
inactive: EKVX NSCLC 108% | SN12C renal 97% | UO-31 renal 81.2% | ACHN renal 99.6% | CAKI-1 renal 103% | A498 renal 83.8% | CCRF-CEM leukemia 107% | MOLT-4 leukemia 94.2%

O=C1CSC(c2ccccc2Cl)N1c1nnc(Cn2cnnc2)o1 (stereo not drawn)
inactive: EKVX NSCLC 60.7% | SN12C renal 82% | UO-31 renal 66.4% | TK-10 renal 91.1% | ACHN renal 73.6% | A498 renal 75.5% | CCRF-CEM leukemia 43.4% | MOLT-4 leukemia 20.2%

COc1cc(/C=C2\C=C(c3ccccc3)N(CCc3ccccc3)C2=O)cc(OC)c1OC
inactive: EKVX NSCLC 69.2% | SN12C renal 82% | UO-31 renal 69.2% | ACHN renal 30.9% | CAKI-1 renal 80.1% | A498 renal 34.2% | MOLT-4 leukemia 94.8%

Nc1c(C(=O)c2ccc(Cl)s2)sc2nc3c(cc12)CCCC3
inactive: SN12C renal 94.4% | TK-10 renal 151% | ACHN renal 112% | CAKI-1 renal 87% | A498 renal 72% | CCRF-CEM leukemia 99.9% | MOLT-4 leukemia 99.5%

COc1ccc(-c2cncnc2N)cc1OC
inactive: SN12C renal 109% | UO-31 renal 101% | ACHN renal 104% | CAKI-1 renal 101% | A498 renal 87.8% | CCRF-CEM leukemia 95.9% | MOLT-4 leukemia 105%

COc1ccc(-c2cc(-c3ccc(Nc4nc(Nc5ccccc5)nc(Nc5ccc(Cl)cc5)n4)cc3)nc(N)c2C#N)cc1
inactive: EKVX NSCLC 18.7% | SN12C renal 25.7%
active: UO-31 renal -71.5% | TK-10 renal -86.6% | ACHN renal -82.2% | CAKI-1 renal -20.4% | CCRF-CEM leukemia 3.41% | MOLT-4 leukemia 2.08%

Reference: PubChem BioAssay (NCI)
